The target of test [1] is Acetylcholinesterase (Homo sapiens) (UniProt P22303). Description: Acetylcholinesterase (AChE) small molecule antagonists: colormetric cell-based qHTS assay (AID 1347395). Also: nearly all actives have a fitted effect of over 30% in size. Also: potency is read from the fitted curve at half-maximal effect. A digest of the protocol:
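AChE inhibition read colorimetrically via DTNB–thiocholine in SH-SY5Y cells. Compound 30 min, substrate 90 min, both 37 C.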
In general terms: qHTS replaces the single test concentration by a dilution series.

Test [2] shares this target. Put plainly: Acetylcholinesterase (AChE) small molecule antagonists: enzyme-based qHTS assay (AID 1347397). Also: nearly all actives have a fitted effect of over 55% in size. Also: potency is read from the fitted curve at half-maximal effect. As to conditions: Potency: AChE enzyme activity inhibition; outcome: AChE enzyme activity inhibition. A digest of the protocol: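 Absorbance-based detection of thiocholine with DTNB served as the read-out. Recombinant human AChE was exposed to compound for 30 min at RT before a 10 min RT incubation with acetylthiocholine.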

The target is the same in test [3]. Put plainly: Acetylcholinesterase (AChE) small molecule antagonists: fluorescence cell-based qHTS assay (AID 1347398). Also: nearly all actives have a fitted effect of over 50% in size. Also: potency is read from the fitted curve at half-maximal effect. As to conditions: Potency: AChE activity; outcome: AChE activity. In outline: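 Fluorimetric cell-based assay: intact SH-SY5Y cells, 30 min compound preincubation at 37 C, acetylthiocholine substrate with thiol probe Thiolite Green, 40 min RT development, fluorescence 490/520 nm.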

The target is the same in test [4]. Put plainly: Acetylcholinesterase (AChE) small molecule antagonists: enzyme-based qHTS assay with human liver microsomes (AID 1347399). Also: nearly all actives have a fitted effect of over 60% in size. The conditions noted are these: Potency: qHTS inhibition; outcome: qHTS inhibition. In outline: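 Recombinant human AChE (50 mU/mL in the enzyme mix) and human liver microsomes (0.25 mg/mL final) were preincubated with compound and NADPH (0.25 mg/mL final) for 30 min at 37 C. Acetylthiocholine/DTNB was then added; thiocholine was read colorimetrically after 10 min at room temperature.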

Structures are written as SMILES. Records with an inconclusive call do not appear. Some compounds were tested as several samples or in several runs, with calls that do not always agree. Activity calls are given as the source filed them. Calls follow the shape of the full dose curve.
% is scaled to controls: 0 for no effect and ±100 for the full control effect.

Sequence of Acetylcholinesterase (Homo sapiens) (P22303 whole entry, looked up): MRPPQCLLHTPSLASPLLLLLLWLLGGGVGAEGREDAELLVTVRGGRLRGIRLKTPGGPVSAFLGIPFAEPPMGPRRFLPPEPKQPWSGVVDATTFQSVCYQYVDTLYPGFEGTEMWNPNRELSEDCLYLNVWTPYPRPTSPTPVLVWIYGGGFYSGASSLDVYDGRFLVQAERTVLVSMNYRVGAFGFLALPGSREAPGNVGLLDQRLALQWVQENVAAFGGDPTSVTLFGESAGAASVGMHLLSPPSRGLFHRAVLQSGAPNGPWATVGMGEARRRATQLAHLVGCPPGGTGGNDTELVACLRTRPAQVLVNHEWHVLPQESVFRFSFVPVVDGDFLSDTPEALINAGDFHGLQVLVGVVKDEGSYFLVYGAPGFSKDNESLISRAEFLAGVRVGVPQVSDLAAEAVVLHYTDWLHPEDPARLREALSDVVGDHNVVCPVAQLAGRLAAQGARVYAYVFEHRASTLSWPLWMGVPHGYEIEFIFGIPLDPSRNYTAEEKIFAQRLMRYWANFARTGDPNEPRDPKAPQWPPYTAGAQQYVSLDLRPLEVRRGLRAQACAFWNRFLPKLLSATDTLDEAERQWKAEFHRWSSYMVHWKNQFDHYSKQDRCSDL

As to `O=c1[nH]cc(F)c(=O)[nH]1`, the Potency in test [1] is 20.8 µM (active) and inactive. The Potency entry in test [2], in test [3] and in test [4] was “inactive” each time.

As for `CCCCCCCCC`, the Potency entry in test [1], in test [2], in test [3] and in test [4] was “inactive” throughout.

With `CCOc1ccc(OCC)c(Cl)c1`, the Potency entry in test [1], in test [2], in test [3] and in test [4] was “inactive” in each case.

For `CC(C)(Oc1ccc(CCNC(=O)c2ccc(Cl)cc2)cc1)C(=O)O`, the Potency entry in test [1], in test [2], in test [3] and in test [4] was “inactive” in each case.

`CCN(CCC#N)c1ccccc1`: the Potency result in test [1], in test [2], in test [3] and in test [4] was “inactive” in each case.

Regarding `CCCCN1C(=O)c2ccccc2C1=O`, the Potency result in test [1], in test [2], in test [3] and in test [4] was “inactive” throughout.

Turning to `CC(C)C(C)(C)C(C)(C)C(C)(C)S`, the Potency entry in test [1], in test [2], in test [3] and in test [4] was “inactive” throughout.

In the case of `O=C(c1ccccc1)c1ccc2n1CCC2C(=O)O` (stereo not given), the Potency entry in test [1], in test [2], in test [3] and in test [4] was “inactive” in each case.

In the case of `COc1ccc(/C=N/NC(=O)c2ccncc2)cc1OC`, the Potency entry in test [1], in test [2], in test [3] and in test [4] was “inactive” throughout.

Consider `O=C(Cl)c1c(Cl)c(Cl)c(C(=O)Cl)c(Cl)c1Cl`, for which the Potency entry in test [1], in test [2], in test [3] and in test [4] was “inactive” throughout.

For the molecule `Cc1cc(CC(=O)O)n(C)c1C(=O)c1ccc(Cl)cc1`, the Potency entry in test [1], in test [2], in test [3] and in test [4] was “inactive” in each case.

For the molecule `CCCC(=O)O`, the Potency entry in test [1], in test [2], in test [3] and in test [4] was “inactive” in each case.

`C=C[C@@]1(C)CC(=O)[C@]2(O)[C@@]3(C)[C@@H](O)CCC(C)(C)[C@@H]3[C@H](O)[C@H](OC(C)=O)[C@@]2(C)O1`: the Potency result in test [1], in test [2], in test [3] and in test [4] was “inactive” throughout.

With `CC(O)COCC(C)O` (stereo not given), the Potency result in test [1], in test [2], in test [3] and in test [4] was “inactive” each time.

In the case of `O=C(OCc1ccccc1)c1ccc(O)cc1`, the Potency result in test [1], in test [2], in test [3] and in test [4] was “inactive” throughout.

With `OC[C@@H](O)C(O)[C@@H](O)CO` (stereo not given in full), the Potency entry in test [1], in test [2], in test [3] and in test [4] was “inactive” in each case.

For `CC(C)N=C=NC(C)C`, the Potency result in test [1], in test [2], in test [3] and in test [4] was “inactive” throughout.

Regarding `Nc1nc2ccccc2[nH]1`, the Potency entry in test [1], in test [2], in test [3] and in test [4] was “inactive” throughout.

As to `O=[N+]([O-])c1ccc(/C=N\O)o1`, the Potency result in test [1], in test [2], in test [3] and in test [4] was “inactive” in each case.

For `C[C@@H]1NC(=O)[C@@H](N)CNC(=O)[C@H](C2CCNC(N)=N2)NC(=O)/C(=C/NC(N)=O)NC(=O)[C@H](CNC(=O)C[C@@H](N)CCCN)NC1=O` (stereo not given in full), in test [1], the activity, negative = inhibition is -1.67% [at 0.435 µM] (inactive). Further, the activity change, negative = inhibition was -0.97% [at 0.435 µM] (inactive) in test [2], 6.12% [at 0.439 µM] (inactive) in test [3] and -1.43% [at 0.435 µM] (inactive) in test [4].

With `CCCc1nc2c(C)cc(-c3nc4ccccc4n3C)cc2n1Cc1ccc(-c2ccccc2C(=O)O)cc1`, the Potency result in test [1], in test [2], in test [3] and in test [4] was “inactive” in each case.

`CCOCC(=O)O`: the Potency in test [1] is 36.4 µM (active) and inactive. Moreover, the Potency result in test [2], in test [3] and in test [4] was “inactive” throughout.

Regarding `C[C@](N)(Cc1ccc(O)c(O)c1)C(=O)O`, the Potency entry in test [1], in test [2], in test [3] and in test [4] was “inactive” each time.

On to `NC(=S)NC(N)=S`, for which the Potency result in test [1], in test [2], in test [3] and in test [4] was “inactive” throughout.

On to `C/C(Cl)=C/CCl`, for which the Potency entry in test [1], in test [2], in test [3] and in test [4] was “inactive” each time.

Regarding `Nc1nc(N)nc(-c2ccccc2)n1`, the Potency entry in test [1], in test [2], in test [3] and in test [4] was “inactive” each time.

For `O=C(O)c1ccc(OCCCOc2ccc(C(=O)O)cc2)cc1`, the Potency result in test [1], in test [2], in test [3] and in test [4] was “inactive” throughout.

As for `COc1cccc(O)c1`, the Potency entry in test [1], in test [2], in test [3] and in test [4] was “inactive” in each case.

Turning to `CCc1ccc(O)cc1`, the Potency entry in test [1], in test [2], in test [3] and in test [4] was “inactive” each time.

Turning to `CCOC(=O)C(=O)CCCCCCl`, the Potency result in test [1], in test [2], in test [3] and in test [4] was “inactive” in each case.

With `CCc1ccc(C)cc1`, the Potency result in test [1], in test [2], in test [3] and in test [4] was “inactive” throughout.

Consider `c1ccsc1`, for which the Potency entry in test [1], in test [2], in test [3] and in test [4] was “inactive” in each case.

As to `CC(=O)c1ccc(S(=O)(=O)NC(=O)NC2CCCCC2)cc1`, the Potency result in test [1], in test [2], in test [3] and in test [4] was “inactive” in each case.

In the case of `CN(C)c1ccc(C(c2ccccc2)c2ccc(N(C)C)cc2)cc1`, the Potency entry in test [1], in test [2], in test [3] and in test [4] was “inactive” in each case.

For the molecule `O=c1[nH]c(=O)n([C@H]2C[C@H](O)[C@@H](CO)O2)cc1C(F)(F)F`, the Potency entry in test [1], in test [2], in test [3] and in test [4] was “inactive” in each case.

For the molecule `CC(C)CCO`, the Potency result in test [1], in test [2], in test [3] and in test [4] was “inactive” each time.

`OCCO`: the Potency entry in test [1], in test [2], in test [3] and in test [4] was “inactive” throughout.

On to `CC(=O)CCCCn1c(=O)c2c(ncn2C)n(C)c1=O`, for which the Potency entry in test [1], in test [2], in test [3] and in test [4] was “inactive” each time.

For the molecule `CNC[C@H](O)[C@@H](O)[C@H](O)[C@H](O)CO`, the Potency result in test [1], in test [2], in test [3] and in test [4] was “inactive” throughout.

Turning to `CC(CC=O)c1ccccc1` (stereo not given), the Potency result in test [1], in test [2], in test [3] and in test [4] was “inactive” throughout.

Take `Cc1nc2ccc(Cl)cc2[nH]1`: the Potency result in test [1], in test [2] and in test [4] was “inactive” in each case. Besides, in test [3], the Potency was 25.1 µM (active).

For the molecule `Cc1cc(=O)n(-c2ccccc2)n1C`, the Potency result in test [1], in test [2], in test [3] and in test [4] was “inactive” throughout.

As for `COc1ccc(S(=O)(=O)N2C(=O)[C@@](c3ccccc3OC)(N3C[C@H](O)C[C@H]3C(=O)N(C)C)c3cc(Cl)ccc32)c(OC)c1`, the Potency result in test [1], in test [2], in test [3] and in test [4] was “inactive” throughout.

Take `Cc1ccc2oc(CN(Cc3ccccc3)C(=O)Nc3c(F)cc(F)cc3F)c(-c3ccc(Cl)cc3)c2c1`: the Potency result in test [1], in test [2], in test [3] and in test [4] was “inactive” throughout.

In the case of `CCCCC(CC)COC(=O)c1ccc(N(C)C)cc1` (stereo not given), the Potency entry in test [1], in test [2], in test [3] and in test [4] was “inactive” throughout.

In the case of `C[C@]12CCC(=O)C=C1CC[C@H]1[C@@H]3CC[C@](O)(C(=O)CO)[C@@]3(C)C[C@H](O)[C@@]12F`, the Potency entry in test [1], in test [2], in test [3] and in test [4] was “inactive” each time.

Take `CC(C)(C)c1ccc(S)cc1`: the Potency entry in test [1], in test [2], in test [3] and in test [4] was “inactive” in each case.

Consider `O=Cc1ccc(Cl)c([N+](=O)[O-])c1`, for which the Potency in test [1] was 39.9 µM (active). The Potency entry in test [2], in test [3] and in test [4] was “inactive” in each case.

For the molecule `CCCCCCC`, the Potency result in test [1], in test [2], in test [3] and in test [4] was “inactive” each time.

As to `Cc1ccc(OC(=O)CC(C)C)cc1`, the Potency result in test [1], in test [2], in test [3] and in test [4] was “inactive” in each case.

On to `CC[C@@]1(O)C(=O)OCc2c1cc1n(c2=O)Cc2cc3c(CN(C)C)c(O)ccc3nc2-1`, for which the Potency entry in test [1], in test [2], in test [3] and in test [4] was “inactive” throughout.

For `CC(CCO)CC(C)(C)C` (stereo not given), the Potency result in test [1], in test [2], in test [3] and in test [4] was “inactive” throughout.

`CC(=O)N[C@@H](CCC(N)=O)C(=O)O`: the Potency entry in test [1], in test [2], in test [3] and in test [4] was “inactive” throughout.

Consider `CC(O)COc1ccccc1` (stereo not given), for which the Potency result in test [1], in test [2], in test [3] and in test [4] was “inactive” throughout.

Take `Cc1ccncc1`: the Potency entry in test [1], in test [2], in test [3] and in test [4] was “inactive” each time.

As for `Nc1ccc(S(=O)(=O)NC(=O)c2ccccc2)cc1`, the Potency entry in test [1], in test [2], in test [3] and in test [4] was “inactive” each time.

Consider `CCCCCN(CCCOC)C(=O)C(CCC(=O)O)NC(=O)c1ccc(Cl)c(Cl)c1` (stereo not given), for which the Potency entry in test [1], in test [2], in test [3] and in test [4] was “inactive” throughout.

Take `Cc1nc2sccn2c(=O)c1CCN1CCC(=C(c2ccc(F)cc2)c2ccc(F)cc2)CC1`: the Potency is 30.9 µM (active) in test [1], 38.9 µM (active) in test [2] and 15.5 µM (active) in test [3]. For the same molecule, the Potency result in test [4] is “inactive”.

For `CCO[Si](CC)(OCC)OCC`, the Potency result in test [1], in test [2], in test [3] and in test [4] was “inactive” in each case.

In the case of `CC1=CC[C@@H](C(C)(C)O)CC1`, the Potency result in test [1], in test [2], in test [3] and in test [4] was “inactive” in each case.

Source of the values: PubChem BioAssay (Tox21).
